Compound activity (PubChem)
Only some compounds are listed: those with a hit (about 21% of all), similar ones and a draw of the others.
NS1 function inh – influenza NS1 inhibition | Potency, µM (series often up to 46.1 µM) | actives 0.4% (n = 270,000) | AID 2326; calls by dose curve; also: actives are rising curves; nearly all actives have a fitted effect of over 50% in size
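Growth recovery, yeast-based: influenza A NS1 expressed in S. cerevisiae causes slow growth, and suppressors are detected by OD600. The parent strain without NS1 is used as positive control.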
SARS PLpro yeast – blocks SARS-CoV papain-like protease in a yeast assay. S. cerevisiae expressing SARS-CoV PLpro, growth rescue. Potency, µM (doses to about 32.9 µM), actives largely listed as activators. AID 485353. actives 0.19% (n = 330,000); calls by dose curve; also: nearly all actives have a fitted effect of over 55% in size
Shiga inhibitor – Shiga toxin inhibition. Vero cells, Shiga toxin protein synthesis inhibition reporter. inhibition, % at 38.7 µM. actives 9.2% (n = 290,000). AID 2315; in the data active = inhibition mostly above about 28%, no sharp cut-off; inactive = mostly below about 43%
Pf growth 96h – P. falciparum growth inhibition at 96 hours. P. falciparum luciferase reporter growth, 96 h. Potency, µM (titrated, usually from 28.7 µM), actives largely listed as inhibitors. actives 6.9% (n = 320,000). AID 504834
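Two parasite generations (96 h, 37 C, 5% CO2) of compound exposure in infected erythrocytes (0.05% parasitemia, 2% hematocrit). Luciferase-reporter P. falciparum; decreased luminescence indicates inhibited growth, aimed at apicoplast-acting delayed death.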
Cycloheximide cs – counter-screen hit for Shiga toxin inhibitors, cycloheximide. cell reporter, cycloheximide protein synthesis inhibition counterscreen. max response, %. actives 12% (n = 300,000). AID 2314; in the data active = max response mostly above about 13%, no sharp cut-off; inactive = mostly below about 14%; also: read at 38.3 µM for the half of the compounds with a filed dose
Pf growth 48h – P. falciparum growth inhibition at 48 hours (one generation) | P. falciparum luciferase growth in erythrocytes, 48 h | Potency, µM (titrated, usually from 28.7 µM), usual class: inhibitors | actives 5.9% (n = 310,000)
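A one-generation exposure of luciferase-tagged malaria parasites in RPMI 1640/Albumax erythrocyte culture, 37 C and 5% CO2. Inhibition is inferred from decreased luminescence after adding detection reagent.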
Large screens that a line does not name were inactive. Unless noted, calls follow the shape of the dose curve; as a rule, active = well fitted inhibition curve with a large enough effect; inconclusive = small, poorly fitted or top-dose-only effect, or another doubt; inactive = no such curve, though single readings can be large or run the other way.

CN(C)c1ccc(N2CN=C3SCC(=O)N3C2)cc1	Shiga inhibitor 98, Pf growth 96h inconclusive, Cycloheximide cs 86, Pf growth 48h 1.5µM
CC(=O)C[C@@H](O)CC(=O)[C@@H]1OC(=O)CCCCCc2ccccc21	none (no result: NS1 function inh, Shiga inhibitor, Pf growth 96h, Cycloheximide cs, Pf growth 48h)
CN(C)CCCNC(=S)N(CCO)Cc1cc2cc3c(cc2[nH]c1=O)OCO3	none (no result: Shiga inhibitor)
CN(Cc1ccccc1)C(=O)c1cc2cc(F)ccc2[nH]1	Shiga inhibitor 74.5, Pf growth 96h inconclusive, Cycloheximide cs 65.0, Pf growth 48h inconclusive
O=C(CSc1nc2[nH]ncc2c(=O)n1-c1ccccc1)NCCc1ccccc1	none (no result: NS1 function inh)
COc1ccccc1NC(=O)CSc1nnc(NC(=O)C2CCC2)s1	none
COc1ccc(-n2c(C)cc(C(=O)Cn3nc(C(=O)O)c4ccccc4c3=O)c2C)cc1	Shiga inhibitor 34.0, Pf growth 96h inconclusive, Cycloheximide cs 26.3, Pf growth 48h inconclusive
CC(C)N(C(=O)COC(=O)c1cncc(Br)c1)C(C)C	none (no result: NS1 function inh)
C/C(CC(=O)Nc1cc(Cl)ccc1C)=N\NC(=O)C(=O)N1CCCC1	Cycloheximide cs 17
COc1ccc(Nc2cc(C)c3c(O)cccc3n2)cc1	Pf growth 96h 1.65µM, Cycloheximide cs 32.1, Pf growth 48h 2.33µM
COc1ccc(OC)c(NC(=O)CN2C(=O)C3(OCCCO3)c3ccccc32)c1	Pf growth 96h 5.2µM
O=C1C(=O)N(c2nccs2)C(c2ccccc2)/C1=C(\O)c1ccc2c(c1)OCCO2 (stereo not drawn)	none
CCOC(=O)C1(Cc2cccc(OC)c2)CCN(Cc2cccn2-c2nccs2)CC1	Pf growth 96h inconclusive, Pf growth 48h 11.7µM
COc1ccc(NC(=O)COC(=O)CC2CCCCC2)cc1	none (no result: NS1 function inh, Shiga inhibitor, Cycloheximide cs)
CCC(CC)C(=O)N1CC(=O)Nc2ccc(C)cc2C1c1ccccc1 (stereo not drawn)	Pf growth 96h inconclusive, Pf growth 48h inconclusive
COc1ccc(C(=O)Nc2ccc3c(c2)Cc2ccccc2-3)cc1	none
COc1ccc(OCC(=O)Nc2ccc(Cl)cc2)cc1	Shiga inhibitor 61, Cycloheximide cs 19
Cc1ccc(C(=O)Nc2cccc(C(=O)N/N=C/c3ccc(O)cc3)c2)cc1	Pf growth 96h inconclusive, Cycloheximide cs 28
CC1=C(C(=O)OC(C)C)C(c2c(O)ccc3ccccc23)NC(=O)N1 (stereo not drawn)	none (no result: Pf growth 48h)
CC(=O)c1cccc(NC(=O)c2cc(Cl)sc2Cl)c1	Shiga inhibitor 39.4, Cycloheximide cs 24.8
Cc1c(N=Cc2c(O)n(Cc3ccco3)c(=O)c3ccccc23)c(=O)n(-c2ccccc2)n1C	Pf growth 48h 12µM
CC(C)(C)C1(O)CC(C(F)(F)F)=NN1C(=O)CCCc1ccccc1 (stereo not drawn)	none
COc1ccc(N2CCN(C(CNC(=O)C(=O)NC3CCCC3)c3ccco3)CC2)cc1 (stereo not drawn)	none (no result: NS1 function inh, Shiga inhibitor, Cycloheximide cs)
COc1ccc(NC(=O)CN2CCN(c3ccccc3)CC2)cc1	none
O=C(CCNC(=O)c1ccc(Cl)cc1)Nc1nc2ccccc2[nH]1	none (no result: NS1 function inh, Shiga inhibitor, Pf growth 96h, Cycloheximide cs, Pf growth 48h)
Cc1cc(C)n2nc(/C(C#N)=C/c3ccccn3)c(C#N)c2n1	Pf growth 96h inconclusive, Cycloheximide cs 25.3 (no result: NS1 function inh)
CCOc1ccc2oc(C(=O)NCC(C)(C)CN(C)C)c(C)c2c1	none (no result: NS1 function inh)
O=C(CN(c1ccccc1)S(=O)(=O)c1ccccc1)Nc1ccccc1C(=O)NCc1ccco1	none
O=C(Nc1cc2c(cc1Cl)OCCCO2)c1ccco1	Shiga inhibitor 105.2, Cycloheximide cs 79.9
Cc1ccc(C(=O)Nc2ccccn2)cc1S(=O)(=O)N1CCOCC1	none (no result: NS1 function inh, Shiga inhibitor, Cycloheximide cs)
CC(=O)c1ccc(NC(=O)C2CC(c3ccc(F)cc3)=NO2)cc1 (stereo not drawn)	none
Cc1ccc(CSCCNC(=O)c2ccc(C)cc2)cc1	Pf growth 48h 13.1µM
CC(=O)Nc1cnc(NC(=O)c2cccc(F)c2)cc1C	Shiga inhibitor 55, Cycloheximide cs 50
CCN(CC)S(=O)(=O)c1ccc(N2CCCC2)c(NC(=O)C2CCCCC2)c1	none
CCOC(=O)c1ccc(NC(=O)c2nccnc2C(=O)O)cc1	NS1 function inh inconclusive (no result: Pf growth 48h)
O=C(NCCc1ccc(F)cc1)Nc1ccc([N+](=O)[O-])cc1	Cycloheximide cs 21, Pf growth 48h inconclusive
COC(=O)c1cc(S(=O)(=O)N2CCCCCC2)c[nH]1	none
CC(=O)Nc1cccc(C(=O)NCCc2ccco2)c1	Shiga inhibitor 77.6, Cycloheximide cs 26.2
COc1ccc(CCNC(=O)c2ccc(OCc3c(C)noc3C)cc2)cc1OC	Pf growth 96h inconclusive, Pf growth 48h 9.3µM (no result: NS1 function inh, Shiga inhibitor, Cycloheximide cs)
COc1cc(CC(=O)OCC(=O)N2CC(=O)Nc3ccccc32)cc(OC)c1OC	Pf growth 96h inconclusive
COc1ccc(NC(=S)NC2CC3CCC2C3)c(OC)c1 (stereo not drawn)	Pf growth 96h inconclusive, Pf growth 48h inconclusive
CCc1ccc(NC(=O)NCCN2CCc3ccccc3C2)cc1	Pf growth 96h 2.08µM
Cc1cc(S(=O)(=O)N2CCCOC2CNC(=O)C(=O)NCCCN2CCOCC2)ccc1F (stereo not drawn)	none
c1ccc(CNc2ccc3c(c2)ncn3C2CCCCC2)nc1	Shiga inhibitor 45.9, Cycloheximide cs 21.9, Pf growth 48h inconclusive
COc1ccc(C(=O)CSc2nnc(C3CCCCC3)n2N)c(OC)c1	Pf growth 96h 9.28µM
Cc1cc(=O)oc2c3c(cc(OCC(=O)NCc4ccco4)c12)OC(C)(C)CC3	Shiga inhibitor 33, Pf growth 96h 8.3µM, Cycloheximide cs 30, Pf growth 48h inconclusive
CCCC[C@H]1CCCO[C@@](C(=O)NCc2ccccn2)(C(F)(F)F)C1	none (no result: NS1 function inh, SARS PLpro yeast, Pf growth 96h, Pf growth 48h)
O=C(N/N=C/c1cccs1)c1cnccn1	Shiga inhibitor 32
CN1C(=O)N(C)C(=O)C2(Cc3cc([N+](=O)[O-])ccc3N3CCN(C(=O)c4ccccc4)CC32)C1=O (stereo not drawn)	Pf growth 48h inconclusive
O=C(CSc1cn(Cc2ccccc2)c2ccccc12)Nc1nccs1	Shiga inhibitor 75.8, Pf growth 96h inconclusive, Cycloheximide cs 37.1 (no result: Pf growth 48h)
COC(=O)c1c(S(C)(=O)=O)nc(-c2ccccc2)[nH]c1=O	Pf growth 96h inconclusive
COCCn1c(-c2ccc(OC)cc2)nc2ccccc21	Pf growth 96h inconclusive, Cycloheximide cs 16 (no result: Pf growth 48h)
Cc1nnsc1C(=O)N1CCCC(N2CCN(c3ccc(F)cc3)CC2)C1 (stereo not drawn)	SARS PLpro yeast 0.71µM
CC(C)(C)c1cc(NC(=O)Nc2ccccc2OC(F)(F)F)no1	Pf growth 96h inconclusive, Pf growth 48h 11.7µM
Cc1cc(C)n(-c2ccc(C(=O)Nc3cc(S(=O)(=O)N(C)C)ccc3Cl)cc2)n1	Pf growth 48h inconclusive
O=C(NCC1CCCO1)C(c1ccc(N2CCOCC2)cc1)N(C(=O)Cn1nnc2ccccc21)c1ccccc1F (stereo not drawn)	Pf growth 48h inconclusive
O=C(CN1C(=O)C2CCCCC2C1=O)Nc1nccs1 (stereo not drawn)	none (no result: NS1 function inh)
Cn1nc(CSc2ccccc2)c(C=O)c1Cl	Cycloheximide cs 41 (no result: NS1 function inh)
Cc1nc2ccccn2c1C(=O)N/N=C/c1ccc(F)cc1	Pf growth 96h inconclusive
